Laboratory results published in PubChem BioAssay (EPA / NIEHS).
Results filed as inconclusive are left out. Activity calls are given as the source filed them. Rule for the calls, unless noted: active = hit-call score of the fitted dose curve at least 0.9, where 1 is the maximum; inactive = score below 0.9.

How the values were obtained:
[1] = APR_HepG2_MicrotubuleCSK_1hr: Apredica 1-hour HepG2 Assay for Microtubule CSK Stabilty (AID 2282669); details: HepG2 microtubule cytoskeleton imaging, actives raise or lower the signal
How it was run: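 Alpha-tubulin immunofluorescence, imaged by automated high-content microscopy with Hoechst nuclear segmentation, measured cytoskeletal change after 1 h dosing of HepG2 at 0.39–200 uM in 0.5% DMSO. Activity fitted in both directions relative to DMSO.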

[2] = APR_HepG2_NuclearSize_1hr: Apredica 1-hour HepG2 Assay for Nuclear Size (AID 2282670); details: high-content imaging, actives raise or lower the signal
How it was run: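 Nuclear size measured by high-content imaging of Hoechst 33342 nuclear stain after formaldehyde fixation; human HepG2 line exposed 1 hr to compounds at 0.39–200 uM in 0.5% DMSO, with bidirectional curve fitting relative to DMSO.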

[3] = APR_HepG2_p53Act_1hr: Apredica 1-hour HepG2 Assay for p53 Activation (AID 2282671); details: high-content imaging, actives raise or lower the signal
How it was run: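 After 1 h exposure (0.39–200 uM, 0.5% DMSO final, duplicates), fixed HepG2 cells were labelled with anti-p53 antibody plus Hoechst nuclear stain. Fluorescence quantified by automated 20x imaging; changes fitted in both directions against DMSO.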

[4] = APR_HepG2_MitoticArrest_1hr: Apredica 1-hour HepG2 Assay for Mitotic Arrest (AID 2282672); details: high-content imaging, actives raise or lower the signal
How it was run: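 Ten-point concentration series (0.39 to 200 uM, duplicates, 0.5% v/v DMSO) applied to human HepG2 liver cells for 1 hr. High-content imaging of phospho-histone H3 and Hoechst-stained nuclei after fixation and permeabilization; DMSO-normalised bidirectional fit.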

[5] = APR_HepG2_P-H2AX_1hr: Apredica 1-hour HepG2 Assay for H2AX Phosphorylation (AID 2282673); details: high-content imaging, actives raise or lower the signal
How it was run: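 Phospho-H2A.x immunofluorescence (1:200, FITC secondary) plus Hoechst nuclear stain, quantified by high-content imaging in HepG2 after 1 hr compound exposure. Ten concentrations, 0.39 to 200 uM, in duplicate with 0.5% DMSO; fit both directions against DMSO.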

[6] = APR_HepG2_MitoMembPot_1hr: Apredica 1-hour HepG2 Assay for Mitochondrial Membrane Potential (AID 2282675); details: imaging, actives raise or lower the signal
How it was run: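 Mitochondrial membrane potential read as MitoTracker Red CMXRos intensity by automated imaging of fixed HepG2 cells. Dye at 250 nM for 30 min pre-fixation; compounds 0.39 to 200 uM for 1 hour, duplicate wells, 0.5% DMSO.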

[7] = APR_HepG2_CellLoss_1hr: Apredica 1-hour HepG2 Assay for Cell Loss (AID 2282668); details: high-content imaging;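 note: curves fitted both ways against DMSO so gain or loss of cells counts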
How it was run: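 Cell number comes from high-content imaging of Hoechst-labelled nuclei in fixed HepG2 cells. Cells were exposed for 1 h to ten concentrations from 0.39 to 200 uM in 0.5% DMSO. Gain or loss was fitted against DMSO controls.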

[8] = APR_HepG2_MitoMass_1hr: Apredica 1-hour HepG2 Assay for Mitochondrial Mass (AID 2282674); details: high-content imaging, actives raise or lower the signal
How it was run: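 Mitochondrial mass is taken from MitoTracker Red CMXRos (250 nM, 30 min, pre-fixation) fluorescence imaged at 20x in HepG2 cells. Exposure lasted 1 hr across ten concentrations, 0.39 to 200 uM, 0.5% DMSO; DMSO baseline, bidirectional fitting.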

[9] = ACEA_ER_80hr: ACEA Biosciences xCELLigence Real-Time Cell Analysis on Estrogen Receptor Agonism for Proliferation (AID 2282667; active = hit-call score of the fitted dose curve at least 0.9, where 1 is the maximum); details: T47D proliferation, impedance (xCELLigence), 80 h
How it was run: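 Real-time impedance growth kinetics of human T-47D breast cells read 80 h after dosing, gain-of-signal fitted relative to DMSO. Compounds: 1:4 serial series, top final concentration 100 uM, n = 2.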

| Structure (SMILES) | outcome [1] | outcome [2] | outcome [3] | outcome [4] | outcome [5] | outcome [6] | AC50 [5] | outcome [7] | outcome [8] | outcome [9] | AC50 [8] | AC50 [6] |
| --- | --- | --- | --- | --- | --- | --- | --- | --- | --- | --- | --- | --- |
| CCOC(=O)C(C)Oc1ccc(Oc2nc3ccc(Cl)cc3o2)cc1 (stereo not drawn) | inactive | inactive | inactive | inactive | inactive | inactive |  |  |  |  |  |  |
| CCCOC(=O)NCCCN(C)C | inactive | inactive | inactive | inactive | inactive | inactive |  |  |  |  |  |  |
| CCC(C)OC(=O)N1CCCCC1CCO (stereo not drawn) | inactive | inactive | inactive | inactive | inactive | inactive |  |  |  |  |  |  |
| N#CSCSc1nc2ccccc2s1 | inactive | inactive |  | inactive |  | inactive | 27.5 µM (active) |  |  |  |  |  |
| C=CCOC(Cn1ccnc1)c1ccc(Cl)cc1Cl (stereo not drawn) | inactive | inactive | inactive | inactive | inactive | inactive |  |  |  |  |  |  |
| CN(C)C(=O)Nc1ccc(Cl)c(Cl)c1 | inactive | inactive | inactive | inactive | inactive | inactive |  |  |  |  |  |  |
| CCCCCOC(=O)COc1cc(N2C(=O)C3=C(CCCC3)C2=O)c(F)cc1Cl | inactive | inactive |  | inactive | inactive | inactive |  | inactive |  |  |  |  |
| CSC(=O)c1cccc2nnsc12 | inactive | inactive | inactive | inactive | inactive | inactive |  |  | inactive |  |  |  |
| CCCCC(CC)COC(=O)c1ccccc1C(=O)O (stereo not drawn) | inactive | inactive | inactive | inactive | inactive | inactive |  |  |  |  |  |  |
| CC1(C)C(C=C(Cl)Cl)C1C(=O)OCc1cccc(Oc2ccccc2)c1 (stereo not drawn) | inactive | inactive | inactive | inactive | inactive | inactive |  |  |  | inactive |  |  |
| CCCN(CCC)c1c([N+](=O)[O-])cc(C(F)(F)F)c(N)c1[N+](=O)[O-] | inactive | inactive | inactive | inactive |  | inactive | 109 µM (active) |  |  | inactive |  |  |
| COC(=O)c1ccccc1S(=O)(=O)NC(=O)Nc1nc(OC(F)F)cc(OC(F)F)n1 | inactive | inactive | inactive | inactive | inactive | inactive |  |  |  |  |  |  |
| CCCCCCC(C)OC(=O)COc1nc(F)c(Cl)c(N)c1Cl (stereo not drawn) | inactive | inactive | inactive | inactive |  | inactive | 100 µM (active) |  |  |  | 64 µM (active) |  |
| c1ccc(Nc2ccccc2)cc1 | inactive | inactive | inactive | inactive | inactive | inactive |  |  |  |  |  |  |
| Oc1ccc(C(c2ccc(O)cc2)C(Cl)(Cl)Cl)cc1 | inactive | inactive | inactive | inactive | inactive |  |  |  |  |  |  | 87 µM (active) |
| CCNc1nc(N)nc(Cl)n1 | inactive | inactive | inactive | inactive | inactive | inactive |  | inactive |  |  |  |  |
| O=C(O)C1(C(=O)Nc2ccc(Cl)cc2Cl)CC1 | inactive | inactive | inactive | inactive | inactive | inactive |  |  |  |  |  |  |
| COc1c(Cl)ccc(Cl)c1C(=O)O | inactive | inactive |  | inactive | inactive | inactive |  |  |  | inactive |  |  |
| COC(=O)c1cccc(C)c1S(=O)(=O)NC(=O)Nc1nc(OCC(F)(F)F)nc(N(C)C)n1 | inactive | inactive | inactive | inactive | inactive | inactive |  |  | inactive |  |  |  |
| CCCCOCCOCCOCc1cc2c(cc1CCC)OCO2 | inactive | inactive |  | inactive | inactive | inactive |  |  | inactive |  |  |  |
| CCOC(=O)[C@H](C)Oc1ccc(Oc2nc3ccc(Cl)cc3o2)cc1 | inactive | inactive | inactive | inactive | inactive | inactive |  |  |  |  |  |  |
| CC(C)(c1ccc(O)cc1)c1ccc(O)cc1 | inactive | inactive | inactive | inactive | inactive | inactive |  |  |  |  |  |  |
| COC(=O)CSc1cc(N=c2sc(=O)n3n2CCCC3)c(F)cc1Cl | inactive | inactive | inactive | inactive | inactive | inactive |  |  | inactive |  |  |  |
| c1ccc2[nH]c(-c3cscn3)nc2c1 | inactive | inactive |  | inactive | inactive | inactive |  |  |  |  |  |  |
| S=C([S-])NCCNC(=S)[S-].[Mn+2] | inactive | inactive |  | inactive | inactive | inactive |  |  |  |  |  |  |
| CC(C)(C)[C@@H](O)[C@@H](Cc1ccc(Cl)cc1)n1cncn1 | inactive | inactive | inactive | inactive | inactive | inactive |  |  |  |  |  |  |
| COC(=O)c1ccccc1C(=O)O | inactive | inactive | inactive | inactive | inactive | inactive |  |  |  | inactive |  |  |
| CCOC(=O)COc1cc(-n2ncc(C(F)(F)F)c(C)c2=O)c(F)cc1Cl | inactive | inactive | inactive | inactive | inactive | inactive |  |  |  |  |  |  |
